Measurements as given in PubChem BioAssay (NCATS).
“And” between values parts separate entries of the source, which are not always exact repeats. Equal entries are not always repeated. Records with an inconclusive call do not appear. Some compounds were tested as several samples or in several runs, with calls that do not always agree. The source made the active and inactive calls. Unless noted, calls follow the shape of the dose curve; as a rule, active = well fitted curve in the direction sought with a large enough effect; inconclusive = small, poorly fitted or top-dose-only effect, or another doubt; inactive = no such curve, though single readings can be large; an effect the other way counts as inactive or inconclusive.

What was measured:
[1] = system: NIH3T3; assay: qHTS assay to identify novel small-molecules to repurpose for Merkel cell carcinoma treatment (AID 1296009); settings: MCC and control cell lines, CellTiter-Glo viability, 72 h; at 44.8 µM (top of the series) unless noted; also: nearly all actives have a fitted effect of over 60% in size
How it was run: (§1)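 Luminescence from CellTiter-Glo, read 10 min after addition at room temperature, reported viability following a 72 hr, 37 degree celsius treatment with NPC or MIPE compounds in titration; values normalized to plate controls.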

[2] = system: UISO; assay: as above; settings: MCC and control cell lines, CellTiter-Glo viability, 72 h; series mostly up to 46 µM
How it was run: as §1

[3] = system: WaGa; assay: as above; settings: MCC and control cell lines, CellTiter-Glo viability, 72 h; series mostly up to 46 µM
How it was run: as §1

[4] = system: C33A; assay: Primary qHTS to identify gynecologic anti-cancer compounds using libraries of approved drugs and bioactive compounds (AID 1345084); settings: Gynecologic cancer cell panel viability, ATPlite luminescence, 48 h; series mostly up to 57.5 µM; also: nearly all actives have a fitted effect of over 55% in size; also: potency is read from the fitted curve at half-maximal effect
How it was run: (§2)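 Measured: luminescence after ATPlite addition (15 min, RT). Exposure: 48 h, 37 C, 5% CO2.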

[5] = system: CAOV3; assay: as above; settings: Gynecologic cancer cell panel viability, ATPlite luminescence, 48 h; series mostly up to 57.5 µM
How it was run: as §2

[6] = system: CASKI; assay: as above; settings: Gynecologic cancer cell panel viability, ATPlite luminescence, 48 h; series mostly up to 57.5 µM
How it was run: as §2

[7] = system: Es-2; assay: as above; settings: Gynecologic cancer cell panel viability, ATPlite luminescence, 48 h; series mostly up to 57.5 µM
How it was run: as §2

[8] = system: HeLa; assay: as above; settings: Gynecologic cancer cell panel viability, ATPlite luminescence, 48 h; series mostly up to 57.5 µM
How it was run: as §2

[9] = system: Hek293T; assay: as above; settings: Gynecologic cancer cell panel viability, ATPlite luminescence, 48 h, control line for the selectivity index; series mostly up to 57.5 µM
How it was run: as §2

[10] = system: JEG-3; assay: as above; settings: Gynecologic cancer cell panel viability, ATPlite luminescence, 48 h; series mostly up to 57.5 µM
How it was run: as §2

[11] = system: OV90; assay: as above; settings: Gynecologic cancer cell panel viability, ATPlite luminescence, 48 h; series mostly up to 57.5 µM
How it was run: as §2

[12] = system: PA-1; assay: as above; settings: Gynecologic cancer cell panel viability, ATPlite luminescence, 48 h; series mostly up to 57.5 µM
How it was run: as §2

[13] = system: SKOV3; assay: as above; settings: Gynecologic cancer cell panel viability, ATPlite luminescence, 48 h; series mostly up to 57.5 µM
How it was run: as §2

[14] = system: Tov-21-G; assay: as above; settings: Gynecologic cancer cell panel viability, ATPlite luminescence, 48 h; series mostly up to 57.5 µM
How it was run: as §2

[15] = system: Tov112D; assay: as above; settings: Gynecologic cancer cell panel viability, ATPlite luminescence, 48 h; series mostly up to 57.5 µM
How it was run: as §2

[16] = Drug repurposing screens with cells derived from glioblastoma tumor samples (AID 1345199); settings: GBM patient neurospheres viability, ATP luminescence, 48 h; also: % is scaled to controls: 0 for no effect and ±100 for the full control effect; nearly all actives have a fitted effect of over 40% in size
How it was run: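 Primary testing used CD133+ neurospheres from four GBM patients, seven concentrations, 48 h exposure and ATP-based viability; confirmation added three slower-growing patient lines.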

[17] = target: Nuclear receptor subfamily 1 group I member 2 (Rattus norvegicus) (UniProt Q9R1A7); assay: qHTS assay for small molecule activators of the rat pregnane X receptor (rPXR) signaling pathway (AID 651751; call rule not given here; also: 0% is about no effect); settings: rPXR reporter cells, luciferase (One-Glo), 24 h
[18] = qHTS assay for small molecule activators of the human pregnane X receptor (PXR) signaling pathway (AID 720659; call rule not given here; also: 0% is about no effect)
[19] = at 45.9 µM (top of the series), tumour line B
[20] = at 45.9 µM (top of the series), tumour line D
[21] = at 46.1 µM (top of the series), tumour line C
[22] = at 46 µM (top of the series), tumour line A

Chain of Nuclear receptor subfamily 1 group I member 2 (Rattus norvegicus) (Q9R1A7 whole entry, looked up): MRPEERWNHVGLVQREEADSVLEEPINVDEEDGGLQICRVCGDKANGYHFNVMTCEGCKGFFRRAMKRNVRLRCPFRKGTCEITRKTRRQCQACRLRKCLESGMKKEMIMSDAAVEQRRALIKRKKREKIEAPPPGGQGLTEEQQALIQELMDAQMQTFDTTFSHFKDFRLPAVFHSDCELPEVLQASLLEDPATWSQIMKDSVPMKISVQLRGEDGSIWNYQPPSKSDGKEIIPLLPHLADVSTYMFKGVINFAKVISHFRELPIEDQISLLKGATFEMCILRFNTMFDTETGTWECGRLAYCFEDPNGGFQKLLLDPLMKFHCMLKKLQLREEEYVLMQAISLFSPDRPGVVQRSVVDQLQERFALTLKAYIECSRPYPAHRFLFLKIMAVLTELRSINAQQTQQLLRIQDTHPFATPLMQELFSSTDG

O=C(O)c1cc(-c2ccccc2)nc2ccccc12
inactive: outcome [1] | Potency [2] | Potency [3] | Potency [4] | Potency [5] | Potency [6] | Potency [7] | Potency [9] | Potency [10] | Potency [11] | Potency [12] | Potency [14] | Potency [15] | activity, negative = cell killing [16, 19] -26% | activity, negative = cell killing [16, 20] -24.8% | activity, negative = cell killing [16, 21] -23% | max response [17] -0.78% | outcome [18]
50.1 µM (active) and inactive: Potency [8]
28.2 µM (active) and inactive: Potency [13]

OC[C@H]1O[C@@H](n2cnc3c2NC=NC[C@@H]3O)C[C@H]1O
inactive: outcome [1] | Potency [2] | Potency [3]

COc1cccc(-c2cc(=O)c3ccccc3o2)c1N
inactive: outcome [1] | Potency [2] | Potency [3]

CC(C)(C(=O)NCC(F)(F)C(F)(F)F)C(=O)N[C@@H]1C(=O)Nc2ccccc2-c2ccccc21
inactive: outcome [1]

CC1(C)Cc2c(sc(NC(=S)NC(=O)c3ccccc3)c2C(=O)O)CO1
inactive: outcome [1] | Potency [2] | Potency [3]

CCCNC(=O)NS(=O)(=O)c1ccc(Cl)cc1
inactive: outcome [1] | Potency [2] | Potency [3] | Potency [4] | Potency [5] | Potency [6] | Potency [7] | Potency [8] | Potency [9] | Potency [10] | Potency [11] | Potency [12] | Potency [13] | Potency [14] | Potency [15] | activity, negative = cell killing [16, 19] -7.96% | activity, negative = cell killing [16, 20] 5.01% | activity, negative = cell killing [16, 22] -11.4% | activity, negative = cell killing [16, 21] -13.2% | max response [17] -5.97% and -1.04% | outcome [18]

CCOC1OC(=O)C[C@H]1NC(=O)[C@@H]1CCCN1C(=O)[C@@H](NC(=O)c1ccc(N)c(Cl)c1)C(C)(C)C (some centres undefined)
inactive: outcome [1] | Potency [2]

C[N+](C)(C)CCCCCC[N+](C)(C)C
inactive: outcome [1] | Potency [2] | Potency [3] | Potency [4] | Potency [6] | Potency [7] | Potency [8] | Potency [9] | Potency [10] | Potency [11] | Potency [12] | Potency [13] | Potency [14] | Potency [15] | activity, negative = cell killing [16, 19] -9.48% | activity, negative = cell killing [16, 20] -17.5% | activity, negative = cell killing [16, 22] -4.52% | activity, negative = cell killing [16, 21] 8.25%

CCOC(=O)C1=C(N)Oc2ccc(Br)cc2C1C(C#N)C(=O)OCC (centres undefined)
inactive: outcome [1] | Potency [2] | Potency [3] | Potency [4] | Potency [5] | Potency [6] | Potency [7] | Potency [8] | Potency [9] | Potency [10] | Potency [11] | Potency [12] | Potency [13] | Potency [14] | Potency [15]

COc1ccc(-c2coc3cc(O)cc(O)c3c2=O)cc1
inactive: outcome [1] | Potency [2] | Potency [3]

CCN(CC)CCNC(=O)c1ccc(N)cc1
inactive: outcome [1] | Potency [2] | Potency [3] | Potency [4] | Potency [6] | Potency [7] | Potency [8] | Potency [9] | Potency [10] | Potency [11] | Potency [12] | Potency [13] | Potency [14] | Potency [15] | activity, negative = cell killing [16, 19] -3.23% | activity, negative = cell killing [16, 21] 15.6%

Cn1c(N2CCCCS2(=O)=O)nc(C(=O)NCc2ccc(F)cc2)c(O)c1=O
inactive: outcome [1] | Potency [2] | Potency [3] | Potency [4] | Potency [6] | Potency [7] | Potency [8] | Potency [9] | Potency [10] | Potency [11] | Potency [12] | Potency [13] | Potency [14] | Potency [15]

O=C1NCC2(CCN(CCc3ccccc3)CC2)O1
inactive: outcome [1] | Potency [2] | Potency [3] | Potency [4] | Potency [6] | Potency [7] | Potency [8] | Potency [9] | Potency [10] | Potency [11] | Potency [12] | Potency [13] | Potency [14] | Potency [15] | activity, negative = cell killing [16, 19] -4.5% | activity, negative = cell killing [16, 20] -9.33% | activity, negative = cell killing [16, 21] -12.7%

CCCCCN(C)CCC(O)(P(=O)(O)O)P(=O)(O)O
inactive: outcome [1] | Potency [2] | Potency [3]
